These results are taken from paper PMC7862700, “An all-to-all approach to the identification of sequence-specific readers for epigenetic DNA modifications on cytosine”.

What all share (assay): DAPPL (digital affinity profiling via proximity ligation, sequencing); 10 mM Tris-HCl pH 7.5, 50 mM NaCl, 1 mM DTT, 4% glycerol, room temperature, 30 min; GST-TFs on glutathione beads, 16-mer random dsDNA library, 0.1% formaldehyde crosslink after washing; high values mean tight binding
One test concerns the target T1, FLI1 (Homo sapiens, UniProt Q01543 1-452).
T1 sequence: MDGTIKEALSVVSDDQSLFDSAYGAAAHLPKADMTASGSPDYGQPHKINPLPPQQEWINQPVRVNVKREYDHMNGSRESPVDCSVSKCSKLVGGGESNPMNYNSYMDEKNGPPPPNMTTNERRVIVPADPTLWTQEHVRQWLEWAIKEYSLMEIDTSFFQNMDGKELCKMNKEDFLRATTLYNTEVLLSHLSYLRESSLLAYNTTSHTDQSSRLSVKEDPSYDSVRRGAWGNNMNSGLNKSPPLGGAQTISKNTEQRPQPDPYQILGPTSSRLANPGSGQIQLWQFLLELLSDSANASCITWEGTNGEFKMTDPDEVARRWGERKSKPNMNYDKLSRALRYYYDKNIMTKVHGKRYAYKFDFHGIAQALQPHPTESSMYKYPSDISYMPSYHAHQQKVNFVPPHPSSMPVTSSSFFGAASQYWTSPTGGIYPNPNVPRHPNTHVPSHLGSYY
The settings on record: protein: recombinant; tags: N-terminal GST; dsDNA, one strand shown. The method in brief:
(§1)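 Each value of binding signal is a hexamer's read frequency for a factor divided by the same hexamer's frequency in the tag-only sample. Barcoded, bead-captured GST fusions of human transcription factors made in yeast were pooled with that sample and incubated with 200 nmole of a random double-stranded 16-mer DNA library in Tris/NaCl/DTT/glycerol buffer at room temperature for 30 min. Washing, 0.1% formaldehyde crosslinking, proximity ligation, PCR and Illumina NextSeq500 sequencing followed.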

A further test has as its target T2, ELK1 (Homo sapiens, UniProt P19419 1-428).
T2 sequence: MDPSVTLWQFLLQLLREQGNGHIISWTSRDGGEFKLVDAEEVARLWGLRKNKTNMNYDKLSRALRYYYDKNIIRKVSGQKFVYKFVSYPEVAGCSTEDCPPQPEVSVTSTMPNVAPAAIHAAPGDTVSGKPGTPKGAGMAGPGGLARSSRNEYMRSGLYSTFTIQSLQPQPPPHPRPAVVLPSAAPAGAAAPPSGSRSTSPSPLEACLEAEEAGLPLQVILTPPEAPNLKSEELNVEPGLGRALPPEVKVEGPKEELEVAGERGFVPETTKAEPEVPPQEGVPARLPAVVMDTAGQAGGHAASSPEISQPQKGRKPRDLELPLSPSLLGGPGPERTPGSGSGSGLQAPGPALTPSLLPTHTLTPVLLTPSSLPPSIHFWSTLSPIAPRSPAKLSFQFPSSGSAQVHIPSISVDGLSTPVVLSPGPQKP
The settings on record: protein: recombinant; tags: N-terminal GST; dsDNA, one strand shown. The procedure, abridged: as §1

For a further test, the target named is T3, GABPA (Homo sapiens, UniProt Q06546 1-454).
T3 sequence: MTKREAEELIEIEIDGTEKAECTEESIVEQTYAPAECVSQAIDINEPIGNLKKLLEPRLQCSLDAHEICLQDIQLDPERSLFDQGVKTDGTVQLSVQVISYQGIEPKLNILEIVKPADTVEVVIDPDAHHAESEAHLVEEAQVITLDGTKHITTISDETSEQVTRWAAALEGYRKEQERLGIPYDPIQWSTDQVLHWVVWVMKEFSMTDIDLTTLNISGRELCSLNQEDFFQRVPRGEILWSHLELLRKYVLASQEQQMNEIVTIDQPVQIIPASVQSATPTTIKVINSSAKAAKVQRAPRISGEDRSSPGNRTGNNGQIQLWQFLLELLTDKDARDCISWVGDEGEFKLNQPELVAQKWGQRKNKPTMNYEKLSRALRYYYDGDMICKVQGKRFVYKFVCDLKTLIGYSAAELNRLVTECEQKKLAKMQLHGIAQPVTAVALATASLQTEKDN
The settings on record: protein: recombinant; tags: N-terminal GST; dsDNA, one strand shown. The method in brief:
as §1

The next test addresses T4, ERG (Homo sapiens, UniProt P11308 1-479).
T4 sequence: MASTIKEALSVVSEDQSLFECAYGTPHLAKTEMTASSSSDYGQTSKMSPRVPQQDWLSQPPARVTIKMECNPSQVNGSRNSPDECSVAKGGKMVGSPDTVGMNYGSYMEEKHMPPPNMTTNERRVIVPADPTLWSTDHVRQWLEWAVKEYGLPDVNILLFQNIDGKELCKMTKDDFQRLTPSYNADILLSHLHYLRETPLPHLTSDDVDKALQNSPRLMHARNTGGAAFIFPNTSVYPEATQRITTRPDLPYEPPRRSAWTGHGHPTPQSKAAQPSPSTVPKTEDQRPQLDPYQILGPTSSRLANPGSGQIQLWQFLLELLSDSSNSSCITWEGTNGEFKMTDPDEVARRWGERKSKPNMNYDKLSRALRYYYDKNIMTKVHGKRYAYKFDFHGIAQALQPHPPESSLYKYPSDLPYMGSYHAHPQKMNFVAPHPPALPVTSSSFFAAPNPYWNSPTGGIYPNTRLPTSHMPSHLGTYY
The settings on record: protein: recombinant; tags: N-terminal GST; dsDNA, one strand shown. The procedure, abridged:
as §1

A further test addresses ELF1 (Homo sapiens, UniProt P32519 1-619). The settings on record: protein: recombinant; tags: N-terminal GST; dsDNA, one strand shown. The procedure, abridged:
as §1

In a further test the target is T5, EHF (Homo sapiens, UniProt Q9NZC4 1-300).
T5 sequence: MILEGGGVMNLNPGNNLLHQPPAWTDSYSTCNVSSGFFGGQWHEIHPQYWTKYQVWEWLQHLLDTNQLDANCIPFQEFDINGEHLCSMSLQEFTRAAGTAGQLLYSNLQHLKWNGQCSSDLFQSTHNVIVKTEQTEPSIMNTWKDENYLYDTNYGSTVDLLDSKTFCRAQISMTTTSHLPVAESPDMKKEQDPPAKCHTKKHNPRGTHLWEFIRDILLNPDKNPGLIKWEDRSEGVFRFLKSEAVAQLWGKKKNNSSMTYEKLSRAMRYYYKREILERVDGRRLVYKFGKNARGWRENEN
The settings on record: protein: recombinant; tags: N-terminal GST; dsDNA, one strand shown. The procedure, abridged: as §1

For the next test, the target named is SPI1 (Homo sapiens, UniProt P17947 1-270). The settings on record: protein: recombinant; tags: N-terminal GST; dsDNA, one strand shown. The method in brief:
as §1

The next test addresses SPIB (Homo sapiens, UniProt Q01892 1-262). The settings on record: protein: recombinant; tags: N-terminal GST; dsDNA, one strand shown. The procedure, abridged:
as §1

For a further test, the target named is T6, ELK3 (Homo sapiens, UniProt P41970 1-407).
T6 sequence: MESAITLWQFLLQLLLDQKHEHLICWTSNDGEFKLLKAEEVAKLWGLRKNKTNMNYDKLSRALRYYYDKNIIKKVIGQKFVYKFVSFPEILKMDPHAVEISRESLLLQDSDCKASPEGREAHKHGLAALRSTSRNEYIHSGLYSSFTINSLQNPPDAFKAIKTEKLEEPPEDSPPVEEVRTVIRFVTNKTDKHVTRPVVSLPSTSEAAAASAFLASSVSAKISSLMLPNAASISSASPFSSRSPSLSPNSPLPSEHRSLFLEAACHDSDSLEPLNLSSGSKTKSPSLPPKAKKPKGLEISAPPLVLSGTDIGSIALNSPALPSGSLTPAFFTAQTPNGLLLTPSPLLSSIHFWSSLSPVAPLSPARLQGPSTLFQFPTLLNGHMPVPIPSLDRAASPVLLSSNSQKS
The settings on record: protein: recombinant; tags: N-terminal GST; dsDNA, one strand shown. The method in brief:
as §1

Another test has as its target T7, FEV (Homo sapiens, UniProt Q99581 1-238).
T7 sequence: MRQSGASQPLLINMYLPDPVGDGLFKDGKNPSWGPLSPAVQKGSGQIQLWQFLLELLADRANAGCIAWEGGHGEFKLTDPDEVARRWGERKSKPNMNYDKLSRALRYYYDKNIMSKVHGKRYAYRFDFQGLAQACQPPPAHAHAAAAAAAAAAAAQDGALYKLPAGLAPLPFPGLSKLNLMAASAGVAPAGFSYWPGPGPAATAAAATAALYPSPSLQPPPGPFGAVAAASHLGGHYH
The settings on record: protein: recombinant; tags: N-terminal GST; dsDNA, one strand shown. The method in brief:
as §1

A further test addresses ETV5 (Homo sapiens, UniProt P41161 1-510). The settings on record: protein: recombinant; tags: N-terminal GST; dsDNA, one strand shown. The procedure, abridged:
as §1

For the next test, the target named is HSF1 (Homo sapiens, UniProt Q00613 1-529). The settings on record: protein: recombinant; tags: N-terminal GST; chain copies: 3; dsDNA, one strand shown. The procedure, abridged: as §1
Chain of HSF1 (Q00613 whole entry): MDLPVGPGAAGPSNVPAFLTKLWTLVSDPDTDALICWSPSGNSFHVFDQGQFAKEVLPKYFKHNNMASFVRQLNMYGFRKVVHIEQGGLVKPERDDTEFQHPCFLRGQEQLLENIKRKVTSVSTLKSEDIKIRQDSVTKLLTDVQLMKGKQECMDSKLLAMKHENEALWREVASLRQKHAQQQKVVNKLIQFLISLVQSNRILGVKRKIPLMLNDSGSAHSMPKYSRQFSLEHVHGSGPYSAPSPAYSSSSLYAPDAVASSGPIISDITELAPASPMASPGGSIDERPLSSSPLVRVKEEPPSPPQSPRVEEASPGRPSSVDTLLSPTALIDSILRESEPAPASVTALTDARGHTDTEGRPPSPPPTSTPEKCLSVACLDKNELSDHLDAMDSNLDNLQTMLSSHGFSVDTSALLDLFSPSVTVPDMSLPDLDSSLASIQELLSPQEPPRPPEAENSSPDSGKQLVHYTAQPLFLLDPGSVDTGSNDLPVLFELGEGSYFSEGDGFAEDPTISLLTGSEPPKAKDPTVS
A further test deals with ELF4 (Homo sapiens, UniProt Q99607 1-663). The settings on record: protein: recombinant; tags: N-terminal GST; dsDNA, one strand shown. The procedure, abridged:
as §1

In another test the target is T8, ELK4 (Homo sapiens, UniProt P28324-2 1-405).
T8 sequence: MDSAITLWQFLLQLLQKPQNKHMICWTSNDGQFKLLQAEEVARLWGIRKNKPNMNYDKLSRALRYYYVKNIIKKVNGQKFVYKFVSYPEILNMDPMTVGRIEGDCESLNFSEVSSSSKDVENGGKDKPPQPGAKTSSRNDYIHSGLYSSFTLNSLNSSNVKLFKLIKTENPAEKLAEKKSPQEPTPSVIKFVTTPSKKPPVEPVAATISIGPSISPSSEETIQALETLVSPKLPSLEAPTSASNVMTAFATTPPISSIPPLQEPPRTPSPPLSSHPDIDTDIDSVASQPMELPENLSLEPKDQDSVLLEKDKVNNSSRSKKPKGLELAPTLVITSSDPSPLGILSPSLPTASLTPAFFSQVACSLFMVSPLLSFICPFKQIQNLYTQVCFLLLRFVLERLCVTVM
The settings on record: protein: recombinant; tags: N-terminal GST; dsDNA, one strand shown. The method in brief: as §1

A further test has as its target T9, ETV2 (Homo sapiens, UniProt O00321 1-342).
T9 sequence: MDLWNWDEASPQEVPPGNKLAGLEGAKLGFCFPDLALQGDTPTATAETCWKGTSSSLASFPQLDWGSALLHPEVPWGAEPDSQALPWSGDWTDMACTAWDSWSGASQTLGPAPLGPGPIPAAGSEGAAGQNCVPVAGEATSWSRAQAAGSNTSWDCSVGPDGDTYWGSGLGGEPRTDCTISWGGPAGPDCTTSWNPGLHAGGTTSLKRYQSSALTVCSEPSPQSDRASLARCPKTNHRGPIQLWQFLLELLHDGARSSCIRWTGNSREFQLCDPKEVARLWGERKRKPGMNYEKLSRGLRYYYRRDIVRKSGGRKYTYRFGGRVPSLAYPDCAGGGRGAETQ
The settings on record: protein: recombinant; tags: N-terminal GST; dsDNA, one strand shown. The method in brief: as §1

Another test deals with T10, ELF3 (Homo sapiens, UniProt P78545 1-371).
T10 sequence: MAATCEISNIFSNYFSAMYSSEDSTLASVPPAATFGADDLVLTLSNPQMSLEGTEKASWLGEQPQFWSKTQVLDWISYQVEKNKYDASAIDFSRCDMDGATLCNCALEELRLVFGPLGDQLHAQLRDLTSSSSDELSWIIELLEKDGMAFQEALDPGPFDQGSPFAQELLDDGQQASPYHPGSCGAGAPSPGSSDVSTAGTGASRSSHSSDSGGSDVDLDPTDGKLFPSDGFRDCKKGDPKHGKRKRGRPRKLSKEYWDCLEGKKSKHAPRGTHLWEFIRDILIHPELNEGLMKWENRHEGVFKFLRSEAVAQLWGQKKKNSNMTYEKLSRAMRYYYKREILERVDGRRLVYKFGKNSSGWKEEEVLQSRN
The settings on record: protein: recombinant; tags: N-terminal GST; dsDNA, one strand shown. The method in brief:
as §1

The target in a further test is CRX (Homo sapiens, UniProt O43186 1-299). The settings on record: protein: recombinant; tags: N-terminal GST; dsDNA, one strand shown. The procedure, abridged:
as §1

The target in a further test is ETV1 (Homo sapiens, UniProt P50549 1-477). The settings on record: protein: recombinant; tags: N-terminal GST; dsDNA, one strand shown. The procedure, abridged: as §1
Chain of ETV1 (P50549 whole entry): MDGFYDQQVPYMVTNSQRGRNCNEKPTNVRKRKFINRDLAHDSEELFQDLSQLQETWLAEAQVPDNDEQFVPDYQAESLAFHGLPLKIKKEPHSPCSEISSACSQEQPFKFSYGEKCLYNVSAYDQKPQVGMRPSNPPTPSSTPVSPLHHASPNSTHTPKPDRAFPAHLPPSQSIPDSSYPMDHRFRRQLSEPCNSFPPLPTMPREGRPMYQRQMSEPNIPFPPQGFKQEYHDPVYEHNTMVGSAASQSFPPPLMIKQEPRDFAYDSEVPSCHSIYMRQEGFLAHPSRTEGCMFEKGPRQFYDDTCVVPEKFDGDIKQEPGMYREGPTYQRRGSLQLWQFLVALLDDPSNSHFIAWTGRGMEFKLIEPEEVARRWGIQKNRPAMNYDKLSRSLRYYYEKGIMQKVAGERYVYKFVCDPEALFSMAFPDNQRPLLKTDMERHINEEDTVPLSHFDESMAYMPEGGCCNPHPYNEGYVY

Chain of ELF1 (P32519 whole entry): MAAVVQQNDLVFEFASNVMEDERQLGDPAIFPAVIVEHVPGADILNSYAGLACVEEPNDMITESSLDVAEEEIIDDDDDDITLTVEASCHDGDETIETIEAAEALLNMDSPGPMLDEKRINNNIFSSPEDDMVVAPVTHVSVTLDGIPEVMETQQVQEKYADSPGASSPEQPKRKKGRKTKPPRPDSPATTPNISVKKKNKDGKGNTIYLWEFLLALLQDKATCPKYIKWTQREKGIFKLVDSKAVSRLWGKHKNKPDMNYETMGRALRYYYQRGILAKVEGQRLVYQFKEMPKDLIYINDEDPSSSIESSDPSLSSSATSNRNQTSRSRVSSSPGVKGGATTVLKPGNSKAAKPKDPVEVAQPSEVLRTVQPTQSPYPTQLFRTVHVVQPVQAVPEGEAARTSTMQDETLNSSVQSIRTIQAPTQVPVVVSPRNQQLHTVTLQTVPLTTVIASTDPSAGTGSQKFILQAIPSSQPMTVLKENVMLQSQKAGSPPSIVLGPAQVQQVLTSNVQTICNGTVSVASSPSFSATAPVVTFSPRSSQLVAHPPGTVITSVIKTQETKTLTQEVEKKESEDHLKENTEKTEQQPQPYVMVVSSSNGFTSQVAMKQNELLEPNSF
Chain of CRX (O43186 whole entry): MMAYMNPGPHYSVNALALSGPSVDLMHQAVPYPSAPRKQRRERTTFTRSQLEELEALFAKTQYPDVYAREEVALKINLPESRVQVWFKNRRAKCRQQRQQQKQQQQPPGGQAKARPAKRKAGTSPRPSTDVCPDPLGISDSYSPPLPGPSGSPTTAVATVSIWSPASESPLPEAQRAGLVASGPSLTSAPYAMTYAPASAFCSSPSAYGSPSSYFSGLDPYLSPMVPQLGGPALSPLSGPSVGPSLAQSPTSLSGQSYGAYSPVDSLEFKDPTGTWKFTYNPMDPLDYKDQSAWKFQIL
Chain of ELF4 (Q99607 whole entry): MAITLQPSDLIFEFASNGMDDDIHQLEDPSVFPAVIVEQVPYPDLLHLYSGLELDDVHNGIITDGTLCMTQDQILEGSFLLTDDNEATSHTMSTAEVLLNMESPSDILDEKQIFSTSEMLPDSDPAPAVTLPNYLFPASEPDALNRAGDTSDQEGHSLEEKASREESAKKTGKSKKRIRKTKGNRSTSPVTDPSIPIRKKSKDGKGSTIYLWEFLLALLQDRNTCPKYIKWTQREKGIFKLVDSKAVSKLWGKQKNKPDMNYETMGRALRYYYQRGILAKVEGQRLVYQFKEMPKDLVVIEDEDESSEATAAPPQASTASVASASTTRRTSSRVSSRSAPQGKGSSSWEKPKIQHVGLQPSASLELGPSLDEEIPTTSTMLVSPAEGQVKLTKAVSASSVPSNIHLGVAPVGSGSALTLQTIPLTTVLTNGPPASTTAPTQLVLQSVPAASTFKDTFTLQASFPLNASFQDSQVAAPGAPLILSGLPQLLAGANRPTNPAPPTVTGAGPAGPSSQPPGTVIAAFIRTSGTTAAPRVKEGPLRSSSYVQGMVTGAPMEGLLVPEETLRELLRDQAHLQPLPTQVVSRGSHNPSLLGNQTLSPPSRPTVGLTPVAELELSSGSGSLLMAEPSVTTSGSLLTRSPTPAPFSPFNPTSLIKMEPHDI
Chain of SPIB (Q01892 whole entry): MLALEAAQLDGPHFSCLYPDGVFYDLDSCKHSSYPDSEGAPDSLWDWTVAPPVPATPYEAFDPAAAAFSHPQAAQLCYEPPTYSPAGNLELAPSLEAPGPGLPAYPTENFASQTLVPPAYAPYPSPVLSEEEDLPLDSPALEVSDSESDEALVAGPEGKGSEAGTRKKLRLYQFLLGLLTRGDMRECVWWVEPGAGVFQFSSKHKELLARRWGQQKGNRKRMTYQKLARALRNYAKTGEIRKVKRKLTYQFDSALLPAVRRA
Chain of ETV5 (P41161 whole entry): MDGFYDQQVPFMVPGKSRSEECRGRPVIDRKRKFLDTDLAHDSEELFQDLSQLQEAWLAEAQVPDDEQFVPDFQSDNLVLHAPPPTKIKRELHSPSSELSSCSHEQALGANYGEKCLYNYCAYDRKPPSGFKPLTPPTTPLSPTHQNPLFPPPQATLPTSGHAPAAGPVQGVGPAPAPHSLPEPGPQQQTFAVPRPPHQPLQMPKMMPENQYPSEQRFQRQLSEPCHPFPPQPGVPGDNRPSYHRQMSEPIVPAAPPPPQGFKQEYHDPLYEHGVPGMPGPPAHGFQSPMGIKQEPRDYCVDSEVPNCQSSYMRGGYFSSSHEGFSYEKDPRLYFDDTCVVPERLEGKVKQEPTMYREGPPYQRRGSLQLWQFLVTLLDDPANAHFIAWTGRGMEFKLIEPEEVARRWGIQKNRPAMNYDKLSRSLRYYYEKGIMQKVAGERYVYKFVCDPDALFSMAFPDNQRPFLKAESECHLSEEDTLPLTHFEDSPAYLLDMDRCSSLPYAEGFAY

On to ATAGCA, for which the binding signal is 1.17 fold enrichment (6-mer frequency, TF over GST control) with FLI1; 1.14 fold enrichment (6-mer frequency, TF over GST control) in the test with ELK1; 1.19 fold enrichment (6-mer frequency, TF over GST control) with GABPA; 1.19 fold enrichment (6-mer frequency, TF over GST control) with ERG; 1.14 fold enrichment (6-mer frequency, TF over GST control) in the test with ELF1; 1.13 fold enrichment (6-mer frequency, TF over GST control) with EHF. Besides, the binding signal with SPI1 was 1.11 fold enrichment (6-mer frequency, TF over GST control); in the test with SPIB it was 1.18 fold enrichment (6-mer frequency, TF over GST control); in the test with ELK3 it was 1.15 fold enrichment (6-mer frequency, TF over GST control); in the test with FEV, 1.13 fold enrichment (6-mer frequency, TF over GST control); in the test with ETV5 it was 1.17 fold enrichment (6-mer frequency, TF over GST control); with HSF1 it was 1.02 fold enrichment (6-mer frequency, TF over GST control). Further, the binding signal with ELF4 was 1.16 fold enrichment (6-mer frequency, TF over GST control); with ELK4, 1.15 fold enrichment (6-mer frequency, TF over GST control); with ETV2, 1.13 fold enrichment (6-mer frequency, TF over GST control); with ELF3 it was 1.25 fold enrichment (6-mer frequency, TF over GST control); with CRX it was 1.07 fold enrichment (6-mer frequency, TF over GST control); in the test with ETV1, 1.1 fold enrichment (6-mer frequency, TF over GST control).
